A short description of assay [1]: NCI Yeast Anticancer Drug Screen. Data for the rad50 strain (AID 155).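 Note: 0% = growth of vehicle-only cultures of the same strain.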 To be noted: S. cerevisiae rad50 strain growth inhibition, hits give high values. Summed up:
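Readout: growth inhibition relative to vehicle-treated cultures. Compound exposure was carried out in a genetically defined yeast strain deficient in DNA damage repair.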

Assay [2] can be described thus: NCI Yeast Anticancer Drug Screen. Data for the mec2-1 strain (AID 157). The settings on record: S. cerevisiae mec2-1 strain, hits give high values. A digest of the protocol: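 Test agents were screened against the mec2-1 yeast strain, with defined DNA repair or cell cycle alteration. Growth was scored as inhibition against vehicle-only controls.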
A short description of assay [3]: NCI Yeast Anticancer Drug Screen. Data for the sgs1 mgt1 strain (AID 161).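 Note: 0% = growth of cultures given vehicle only.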 To be noted: S. cerevisiae sgs1 mgt1 strain, hits give high values. Summed up: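 Inhibition of yeast growth, normalised to vehicle-treated controls, is reported for a strain bearing genetic alterations in DNA damage repair.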
The nature of assay [4]: NCI Yeast Anticancer Drug Screen. Data for the cln2 rad14 strain (AID 165).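 Note: 0% = growth equal to vehicle treated cultures.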 To be noted: S. cerevisiae cln2 rad14 strain, hits give high values. Summed up:
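Growth of compound-exposed yeast (cln2 rad14 genotype) measured and expressed as inhibition relative to vehicle.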

Assay [5] in a line: NCI Yeast Anticancer Drug Screen. Data for the bub3 strain (AID 167). To be noted: S. cerevisiae bub3 mutant strain, hits give high values. Summed up:
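Readout: yeast growth inhibition, expressed relative to vehicle-only wells. The test organism is a mutant strain from a panel with lesions in DNA repair or checkpoint genes.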

A short description of assay [6]: NCI Yeast Anticancer Drug Screen. Data for the mlh1 rad18 strain (AID 175). The settings on record: S. cerevisiae mlh1 rad18 strain growth inhibition, hits give high values. A digest of the protocol: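 In this whole-cell yeast screen, a strain with altered DNA damage repair is challenged with compound, and its growth is measured against matched vehicle-treated controls.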

The mark [7] stands for this setting: at 5.0 µM (retest, dose inferred, filed as 0.5).
[8] abbreviates: at 50.0 µM (retest, dose inferred, filed as 5.0).

Results on ten compounds are retold here after PubChem BioAssay (NCI).

This is part of a sample that, as a whole, favours compounds with a hit. Of some 79,000 tested, about 15% had one in any assay. A number with no mark means an inactive call. Active and inactive are the calls of the source. Cut-off read from the data, not from the text of the source: active = growth inhibition above about 70%; inactive = the rest.

As to `CC(C)OC(=S)SSSC(=S)OC(C)C`, the growth inhibition in assay [1] (setting [7]) was 6%; in assay [1] (setting [8]), 99% (active); in assay [1] (at 50.0 µM), 99.5% (active); in assay [2] (setting [7]), 13%; in assay [2] (setting [8]), 99% (active); in assay [2] (at 50.0 µM), 99.5% (active). Further, the growth inhibition is 9% in assay [3] (setting [7]); 98% (active) in assay [3] (setting [8]); 99.7% (active) in assay [3] (at 50.0 µM); 0% in assay [4] (setting [7]); 97% (active) in assay [4] (setting [8]); 68.2% in assay [4] (at 50.0 µM). The growth inhibition is 6% in assay [5] (setting [7]); 99% (active) in assay [5] (setting [8]); 99.7% (active) in assay [5] (at 50.0 µM); 9% in assay [6] (setting [7]); 98% (active) in assay [6] (setting [8]); 95.5% (active) in assay [6] (at 50.0 µM).

For the compound `CCC(=O)OC1=C(Br)C(=O)c2ccccc2C1=O`, the growth inhibition in assay [1] (setting [7]) is 14%; in assay [1] (setting [8]), 85% (active); in assay [1] (at 50.0 µM) it was 89.6% (active); in assay [2] (setting [7]), 17%; in assay [2] (setting [8]) it was 94% (active); in assay [2] (at 50.0 µM), 57.4%. The growth inhibition in assay [3] (setting [7]) is 25%; in assay [3] (setting [8]), 68%; in assay [3] (at 50.0 µM) it was 80.3% (active); in assay [4] (setting [7]), 4%; in assay [4] (setting [8]) it was 68%; in assay [4] (at 50.0 µM), 1.15%. For the same compound, the growth inhibition in assay [5] (setting [7]) was 18%; in assay [5] (setting [8]) it was 96% (active); in assay [5] (at 50.0 µM), 18.9%; in assay [6] (setting [7]), 38%; in assay [6] (setting [8]), 85% (active); in assay [6] (at 50.0 µM), 76.6% (active).

As to `CCS(=O)(=O)OC(C)CCl` (stereo not given), the growth inhibition was -2% in assay [1] (setting [7]); -3% in assay [1] (setting [8]); -5.65% in assay [1] (at 50.0 µM); 1% in assay [2] (setting [7]); 0% in assay [2] (setting [8]); -14.7% in assay [2] (at 50.0 µM). Also, the growth inhibition in assay [3] (setting [7]) is 0%; in assay [3] (setting [8]), -1%; in assay [3] (at 50.0 µM), 11.8%; in assay [4] (setting [7]) it was -2%; in assay [4] (setting [8]), 2%; in assay [4] (at 50.0 µM), 70.2% (active). Further, the growth inhibition in assay [5] (setting [7]) was -2%; in assay [5] (setting [8]) it was -3%; in assay [5] (at 50.0 µM) it was -4.9%; in assay [6] (setting [7]), -2%; in assay [6] (setting [8]) it was -5%; in assay [6] (at 50.0 µM), 49.5%.

As to `O=C(NC1CCN(Cc2ccccc2)CC1)c1ccccc1I`, the growth inhibition in assay [1] (setting [7]) is 48%; in assay [1] (setting [8]), 73% (active); in assay [1] (at 50.0 µM), 74.3% (active); in assay [2] (setting [7]) it was 38%; in assay [2] (setting [8]), 50%; in assay [2] (at 50.0 µM), 39.9%. For the same compound, the growth inhibition in assay [3] (setting [7]) was 80% (active); in assay [3] (setting [8]) it was 81% (active); in assay [3] (at 50.0 µM) it was 82.6% (active); in assay [4] (setting [7]) it was 83% (active); in assay [4] (setting [8]), 82% (active); in assay [4] (at 50.0 µM), 81% (active). In addition, the growth inhibition was 59% in assay [5] (setting [7]); 64% in assay [5] (setting [8]); 74% (active) in assay [5] (at 50.0 µM); 73% (active) in assay [6] (setting [7]); 76% (active) in assay [6] (setting [8]); 80.8% (active) in assay [6] (at 50.0 µM).

In the case of `CCCCCCCC/C(C=O)=C\c1ccccc1`, the growth inhibition was -3% in assay [1] (setting [7]); -25% in assay [1] (setting [8]); 77.8% (active) in assay [1] (at 50.0 µM); -21% in assay [2] (setting [7]); -2% in assay [2] (setting [8]); 72.8% (active) in assay [2] (at 50.0 µM). Moreover, the growth inhibition in assay [3] (setting [7]) was -3%; in assay [3] (setting [8]), 3%; in assay [3] (at 50.0 µM), 78.2% (active); in assay [4] (setting [7]) it was -1%; in assay [4] (setting [8]), 7%; in assay [4] (at 50.0 µM), 45%. The growth inhibition was -11% in assay [5] (setting [7]); -19% in assay [5] (setting [8]); 64.8% in assay [5] (at 50.0 µM); -3% in assay [6] (setting [7]); -13% in assay [6] (setting [8]); 77.9% (active) in assay [6] (at 50.0 µM).

With `CCN(CC)CCNc1ccc(OC)c2cccnc12`, the growth inhibition is 15% in assay [1] (setting [7]); 30% in assay [1] (setting [8]); 99.3% (active) in assay [1] (at 50.0 µM); 1% in assay [2] (setting [7]); 9% in assay [2] (setting [8]); 99.4% (active) in assay [2] (at 50.0 µM). Besides, the growth inhibition in assay [3] (setting [7]) is 8%; in assay [3] (setting [8]), 16%; in assay [3] (at 50.0 µM) it was 99.3% (active); in assay [4] (setting [7]), 5%; in assay [4] (setting [8]), -2%; in assay [4] (at 50.0 µM) it was 98% (active). In addition, the growth inhibition in assay [5] (setting [7]) was 10%; in assay [5] (setting [8]), 16%; in assay [5] (at 50.0 µM), 99.5% (active); in assay [6] (setting [7]) it was 17%; in assay [6] (setting [8]) it was 25%; in assay [6] (at 50.0 µM), 98.8% (active).

As to `COc1ccc(C(CC(=O)c2ccccc2)Sc2ccccc2N)cc1` (stereo not given), the growth inhibition is 46% in assay [1] (setting [7]); 52% in assay [1] (setting [8]); -4.15% in assay [1] (at 50.0 µM); 54% in assay [2] (setting [7]); 51% in assay [2] (setting [8]); 26.9% in assay [2] (at 50.0 µM). In addition, the growth inhibition in assay [3] (setting [7]) was -13%; in assay [3] (setting [8]), 32%; in assay [3] (at 50.0 µM) it was 32.4%; in assay [4] (setting [7]), 44%; in assay [4] (setting [8]) it was 20%; in assay [4] (at 50.0 µM) it was -13.3%. In addition, the growth inhibition in assay [5] (setting [7]) is 35%; in assay [5] (setting [8]), 57%; in assay [5] (at 50.0 µM), 49.8%; in assay [6] (setting [7]), 36%; in assay [6] (setting [8]) it was 46%; in assay [6] (at 50.0 µM), 7.35%.

`Cc1ccc2[nH]c3c(c2c1)[n+]([O-])c1ccccc1[n+]3[O-]`: the growth inhibition in assay [1] (setting [7]) was 5%; in assay [1] (setting [8]), 16%; in assay [1] (at 50.0 µM), -17.4%; in assay [2] (setting [7]), 3%; in assay [2] (setting [8]) it was -4%; in assay [2] (at 50.0 µM), 35.5%. The growth inhibition was -8% in assay [3] (setting [7]); -13% in assay [3] (setting [8]); 5.8% in assay [3] (at 50.0 µM); -4% in assay [4] (setting [7]); -7% in assay [4] (setting [8]); -22.5% in assay [4] (at 50.0 µM). Moreover, the growth inhibition was -8% in assay [5] (setting [7]); -6% in assay [5] (setting [8]); 37.3% in assay [5] (at 50.0 µM); -6% in assay [6] (setting [7]); 7% in assay [6] (setting [8]); -0.5% in assay [6] (at 50.0 µM).

With `O=C(NCCCCCN1CCC2(CCCCC2)CC1)C(c1ccccc1)C1CCCCC1` (stereo not given), the growth inhibition is -1% in assay [1] (setting [7]); 99% (active) in assay [1] (setting [8]); 99.6% (active) in assay [1] (at 50.0 µM); -12% in assay [2] (setting [7]); 98% (active) in assay [2] (setting [8]); 99.6% (active) in assay [2] (at 50.0 µM). Moreover, the growth inhibition is 0% in assay [3] (setting [7]); 97% (active) in assay [3] (setting [8]); 99.7% (active) in assay [3] (at 50.0 µM); 5% in assay [4] (setting [7]); 99% (active) in assay [4] (setting [8]); 99.2% (active) in assay [4] (at 50.0 µM). In addition, the growth inhibition was -15% in assay [5] (setting [7]); 100% (active) in assay [5] (setting [8]); 99.6% (active) in assay [5] (at 50.0 µM); 0% in assay [6] (setting [7]); 99% (active) in assay [6] (setting [8]); 99.7% (active) in assay [6] (at 50.0 µM).

Take `NS(=O)(=O)c1ccc(Nc2c3ccccc3nc3c(C(=O)NC(CO)(CO)CO)cccc23)cc1`: the growth inhibition is -14% in assay [1] (setting [7]); 24% in assay [1] (setting [8]); 18.9% in assay [1] (at 50.0 µM); -11% in assay [2] (setting [7]); -10% in assay [2] (setting [8]); -1% in assay [2] (at 50.0 µM). Further, the growth inhibition in assay [3] (setting [7]) is -5%; in assay [3] (setting [8]), -13%; in assay [3] (at 50.0 µM), 15.3%; in assay [4] (setting [7]), 25%; in assay [4] (setting [8]), -10%; in assay [4] (at 50.0 µM), 45.5%. For the same compound, the growth inhibition was -9% in assay [5] (setting [7]); -8% in assay [5] (setting [8]); 12.9% in assay [5] (at 50.0 µM); -14% in assay [6] (setting [7]); 9% in assay [6] (setting [8]); 15.9% in assay [6] (at 50.0 µM).
